Measured values reported in PubChem BioAssay AID720647 (Broad Institute, 2013).
Among all 380,000 compounds or so, about 1,300 (0.34%) were called active.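 How the source made its calls: active means drop in luminescence signal, shown as inhibition above about 50% in the replicate tests (limit read from the data, passing the limit was not always enough); inconclusive means probably only some replicates passing the limit; inactive means the rest.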 The entries come from a sample that favours actives as a whole.

test system: Drosophila bursicon receptor LGR2 (rickets); assay: inhibitors of bursicon-induced LGR2 CRE-luciferase signal, primary screen, cell-based, HEK293, CRE-luciferase reporter, bursicon stimulation (AID 720647); details: bursicon-stimulated, 4 h, at 9.99 µM, active compounds read high;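 further: agonist challenge used bursicon conditioned medium at about half maximal strength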

Row | Structure (SMILES) | inhibition
1 | CCOc1ccc(NCCC(=O)c2ccc3c(c2)OCO3)cc1 | -15.9% (inactive)
2 | COC(=O)Nc1ncc(CN2C(=O)c3ccccc3C2=O)s1 | -22.5% (inactive)
3 | CO[C@@H]1CN(C)C(=O)c2ccc(NC(C)=O)cc2OC[C@@H](C)N(CC2CC2)C[C@H]1C | -1.72% (inactive)
4 | O=C(Nc1ccccc1F)N1CC(=O)N2[C@H](C1)[C@H](c1ccc(C#Cc3ccc(F)cc3)cc1)[C@@H]2CO | 5.08% (inactive)
5 | COC(=O)c1cc(NC2c3ccccc3C(=O)N2c2ccc(Cl)cn2)cc(C(=O)OC)c1 (stereo not given) | -4.93% (inactive)
6 | Cc1noc(C)c1NC(=O)Nc1ccc2c(c1)C(=O)N([C@@H](C)CO)C[C@@H](C)[C@H](CN(C)C(=O)NC(C)C)O2 | 9.15% (inactive)
7 | O=S1(=O)CCC(NC(=S)SCc2ccccc2Br)C1 (stereo not given) | 69.2% (active)
8 | C(=N\Nc1ccc2ccccc2n1)/c1ccc2c(c1)OCO2 | 80.4% (active)
9 | Cc1cc(=O)cc(C)n1-c1ccc(Cl)c(Cl)c1 | 5.96% (inactive)
10 | Cc1cnc(NC(=O)c2ccccn2)s1 | 59.5% (active)
11 | Cc1ccc(-c2cn3cc([N+](=O)[O-])ccc3n2)cc1 | 67.1% (active)
12 | Cc1cc(C(=O)COC(=O)C2CC2)c(C)n1-c1ccc(F)cc1 | 81.6% (active)
13 | COc1cccc(CNC(=O)C[C@@H]2CC[C@@H]3[C@H](COc4ccc(NC(C)=O)cc4C(=O)N3C)O2)c1 | 18.5% (inactive)
14 | Cc1ccc(NC(=O)C2CCCN2C(=O)OCc2ccccc2)cc1C (stereo not given) | 1.81% (inactive)
15 | CSc1ncnc2c1ncn2CCCNCc1ccco1 | -1.41% (inactive)
16 | COc1ccc(-c2ccc(C3[C@@H]4CN(S(=O)(=O)c5cn(C)cn5)C[C@H]3N4)cc2)cc1 (stereo not given in full) | -3.69% (inactive)
17 | CCC(=O)N1CC(=O)N2[C@@H](CO)[C@H](c3ccc(C#CC4CCCC4)cc3)[C@@H]2C1 | -13.8% (inactive)
18 | COc1cccc(/C=N/Nc2cc(C)nc(-c3ccccc3O)n2)c1O | 90.5% (active)
19 | CCOc1cc(C(=O)OCC(=O)Nc2cccc(C)c2)ccc1OCC(=O)N1CCOCC1 | 16.2% (inactive)
20 | N#C[C@@H]1[C@H](c2ccc(C#Cc3ccccc3F)cc2)[C@H](CO)N1C(=O)C1CCCCC1 | 74.8% (active)
21 | COc1cccc(-c2ccc3c(c2)O[C@H](CN(C)C(=O)C2CCOCC2)[C@H](C)CN([C@H](C)CO)S3(=O)=O)c1 | -17.4% (inactive)
22 | COc1ccc2c3c(n(C)c2c1)[C@H](CO)NCC31CCN(C(=O)Nc2ccccc2F)CC1 | -4.04% (inactive)
23 | O=C(NCc1ccco1)/C(=C\c1cccc([N+](=O)[O-])c1)NC(=O)c1ccco1 | 21.6% (inactive)
24 | C[C@@H]1CN([C@H](C)CO)C(=O)c2cc(NC(=O)CCCCCC(=O)Nc3ccccc3N)ccc2O[C@H]1CN(C)Cc1ccncc1 | -8.39% (inactive)
25 | C[C@H]1CN([C@@H](C)CO)C(=O)c2ccccc2-c2ccccc2CO[C@H]1CN(C)S(=O)(=O)c1cccc(C#N)c1 | -1.55% (inactive)

Row | Structure (SMILES) | inhibition
26 | CCC(=O)Nc1ccc2c(c1)OC[C@H](C)N(CC1CCCCC1)C[C@@H](C)[C@H](OC)CN(C)C2=O | 4.64% (inactive)
27 | O=c1c2c(nc3cc(-c4cccc(Cl)c4)[nH]n13)CCCC2 | 53.6% (active)
28 | C[C@@H]1CN([C@@H](C)CO)C(=O)c2cc(-c3ccc(C#N)cc3)cnc2O[C@@H]1CN(C)Cc1cccnc1 | 21.1% (inactive)
29 | CC(C)C(=O)NC(NC(=S)NC1CCS(=O)(=O)C1)C(Cl)(Cl)Cl (stereo not given) | -0.282% (inactive)
30 | CO[C@H](CN(C)C(=O)c1cnccn1)[C@@H](C)CN([C@@H](C)CO)S(=O)(=O)c1ccccc1 | -6.19% (inactive)
31 | CCC(=O)N1CCC2(CC1)CN(S(C)(=O)=O)[C@@H](CO)c1c2c2ccc(OC)cc2n1C | -17.4% (inactive)
32 | CCCNC(=O)N1[C@H](C#N)[C@@H](c2ccccc2C2=CCCCC2)[C@@H]1CO | 8.2% (inactive)
33 | N#C[C@@H]1[C@@H](c2ccc(C#Cc3cccc(F)c3)cc2)[C@H](CO)N1C(=O)C1CCOCC1 | -34.2% (inactive)
34 | COc1ccc(S(=O)(=O)N(C)C[C@H]2OCCCC[C@H](C)Oc3ccc(NC(=O)Nc4ccc5c(c4)OCO5)cc3C(=O)N([C@@H](C)CO)C[C@@H]2C)cc1 | 21.6% (inactive)
35 | Cc1nc(-c2ccccc2)cn2c1nc1ccccc12 | 3% (inactive)
36 | CN1c2ccc(Br)cc2[C@@H]2[C@@H](CCN2C(=O)C2CCCC2)[C@H]1CO | 1.06% (inactive)
37 | C[C@H](CO)N1C[C@H](C)[C@H](CN(C)Cc2ccccc2)OCCCC[C@H](C)Oc2ccc(NC(=O)Cc3ccccc3)cc2C1=O | 24% (inactive)
38 | O=C(C[C@H]1C=C[C@H](NC(=O)Cc2ccccn2)[C@@H](CO)O1)NCCc1ccccc1 | 12.4% (inactive)
39 | COCCCN(C(=O)Cn1ncc2c(=O)oc3ccc(C)cc3c21)C(C)c1ccncc1 (stereo not given) | 0.725% (inactive)
40 | COc1ccc2c3c([nH]c2c1)[C@@H](CO)N(C(=O)Nc1ccc(F)cc1)CC31CN(S(C)(=O)=O)C1 | -10.4% (inactive)
41 | O=C(NCCc1ccc(C(F)(F)F)cc1)c1ccc2c(c1)OCO2 | -2.8% (inactive)
42 | O=C1CN(Cc2ccccc2)C[C@H]2[C@H](c3ccc(-c4ccccc4)cc3)[C@@H](CO)N12 | -6.09% (inactive)
43 | Cn1cnc(C(F)(F)F)c1-c1ccc([N+](=O)[O-])cc1 | -7.43% (inactive)
44 | O=C(Cn1cc(/C=N/NC(=O)c2cccc(C(F)(F)F)c2)c2ccccc21)Nc1ccc(F)cc1 | 13.4% (inactive)
45 | C[C@@H]1CN([C@@H](C)CO)C(=O)c2cc(NC(=O)Cc3ccccc3)ccc2O[C@H]1CN(C)CC1CC1 | -1.21% (inactive)
46 | O=C(NCc1ccc2c(c1)OCO2)c1sccc1Br | -10.3% (inactive)
47 | O=S(=O)(Nc1ccc(O)c2ccccc12)c1ccc(OC(F)(F)F)cc1 | 58.8% (active)
48 | CCCC#Cc1cnc2c(c1)C(=O)N([C@H](C)CO)C[C@H](C)[C@@H](CN(C)S(=O)(=O)c1ccccc1)O2 | -10.8% (inactive)
49 | COc1ccc(NC(=O)Nc2ccc3c(c2)[C@@H]2C[C@@H](CC(=O)NCc4ccncc4)O[C@@H](CO)[C@@H]2O3)cc1 | 6.93% (inactive)
50 | Cc1nc(=O)c(-c2ccccc2)c(C)n1-c1ccc(Br)cc1 | 4.28% (inactive)

Row | Structure (SMILES) | inhibition
51 | N#C[C@@H]1[C@@H](c2ccc(C3=CCCCC3)cc2)[C@@H](CO)N1C(=O)c1cccc(F)c1 | 7.91% (inactive)
52 | CCCNC(=O)C[C@@H]1CC[C@H]2[C@H](COc3ccc(NC(=O)c4ccc(Cl)cc4)cc3C(=O)N2C)O1 | -13.7% (inactive)
53 | CCOC(=O)C(=O)C1C(=O)Nc2ccccc21 (stereo not given) | -14.6% (inactive)
54 | Cc1ccc2oc(=O)c3cnn(CC(=O)N(Cc4ccco4)C4CCCCC4)c3c2c1 | 64.3% (active)
55 | CO[C@@H]1CN(C)C(=O)c2cc(NS(C)(=O)=O)ccc2OC[C@@H](C)N(C(=O)C2CCC2)C[C@@H]1C | -11.1% (inactive)
56 | Cc1nc(NC(=O)c2ccc3c(c2)OCCO3)ccc1Br | -47% (inactive)
57 | C=CCn1c(C)cc(C2=NNC(=NCC)SC2)c1C | 84.5% (active)
58 | O=C(C[C@@H]1CC[C@H](NC(=O)C2CCOCC2)[C@@H](CO)O1)Nc1ccccc1 | -3.27% (inactive)
59 | C[C@H](CO)N1C[C@H](C)[C@H](CN(C)C(=O)Nc2ccccc2C(F)(F)F)OCc2cn(nn2)CCCC1=O | 3.25% (inactive)
60 | C[C@@H]1CN([C@@H](C)CO)S(=O)(=O)c2ccc(C#CCN(C)C)cc2O[C@H]1CN(C)C(=O)C1CC1 | 6.68% (inactive)
61 | Cc1ccc(N/C=C/C(=O)c2ccccc2)cc1C | 74.5% (active)
62 | COc1ccc(-c2ccc3c(c2)[C@@H]2[C@@H](CCN2S(=O)(=O)c2ccccc2F)[C@H](CO)N3)cc1 | -25.5% (inactive)
63 | CSc1ncnc2c1ncn2CC(=O)C1CCC2C3CCC4=CC(=O)CCC4(C)C3CCC12C (stereo not given) | 89.8% (active)
64 | COc1ccc2c3c([nH]c2c1)[C@@H](CO)N(C)CC31CCN(S(=O)(=O)c2ccc(C)cc2)CC1 | 0.296% (inactive)
65 | CCOC(=O)C1=C(c2ccc(OC)cc2)C(=O)c2ccccc2C1=O | 99.6% (active)
66 | O=C(N[C@H]1CC[C@@H](CCNS(=O)(=O)c2ccc(F)cc2)O[C@@H]1CO)c1ccccn1 | 11.4% (inactive)
67 | N[C@@H](Cc1ccccc1)C(=O)N1CCOCC1 | -3.78% (inactive)
68 | NCCCCCC(=O)N/N=C/c1ccc2nccnc2c1 | -0.608% (inactive)
69 | C[C@H]1CN([C@@H](C)CO)C(=O)c2cc(C3=CCCCC3)cnc2O[C@@H]1CN(C)C(=O)c1ccc(F)cc1 | 2.17% (inactive)
70 | CCCCCCCCn1c2c(c(=N)c3c1CCC3)CCCC2 | 52.6% (active)
71 | Cc1ccc(C(=O)O/N=C(\N)c2ccccn2)cc1Cl | 88.8% (active)
72 | Cc1ccc(S(=O)(=O)N(C)C[C@@H]2Oc3ncc(-c4cc5ccccc5o4)cc3C(=O)N([C@H](C)CO)C[C@@H]2C)cc1 | 4.4% (inactive)
73 | O=C(Cc1cccnc1)N1CC(=O)N2[C@H](CO)[C@H](c3ccc(C#CC4CCCC4)cc3)[C@@H]2C1 | -25.4% (inactive)
74 | O=C(Nc1cccc(F)c1)N1CC(=O)N2[C@H](CO)[C@H](c3ccc(C#CC4CC4)cc3)[C@@H]2C1 | 8.66% (inactive)
75 | C[C@H]1CN([C@@H](C)CO)C(=O)c2cc(-c3ccncc3)cnc2O[C@H]1CN(C)C(=O)c1cccc(F)c1 | -3.95% (inactive)
